We go through 42 sequences from paper PMC7819943, “Rice protein-binding microarrays: a tool to detect cis-acting elements near promoter regions in rice”.

The full ranking holds about 68,000 sequences; the median of “fluorescence intensity (a.u.)” is about 9,100, and the highest 2% start at about 16,000. The sample as a whole holds a higher share of the highest values than the screen did.

The target of the assay is OsWRKY34 (Oryza sativa, UniProt Q0JBA9 1-250). Briefly: protein-binding microarray (RPBM); PBS, 2% BSA, 51.3 ng/ul salmon testes DNA, 50 uM zinc acetate, 200 nM TF, 25 C, 1 h; high values mean tight binding. The conditions noted are these: protein: recombinant; tags: N-terminal polyhistidine and DsRed monomer fusion (pET32a); label: CyDye5-dUTP incorporated in the synthesized complementary strand; 3' TTTTT single-stranded linker to array surface; dsDNA, one strand shown. The essentials: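 Transcription factors were each fused at the N-terminus to a polyhistidine tag plus DsRed and expressed in E. coli BL21-CodonPlus before Ni–NTA purification. Binding to a double-stranded custom Agilent array was carried out with 200 nM protein at 25 °C for 1 h in PBS, 2% BSA, salmon testes DNA and 50 µM zinc acetate. The binding signal is per-feature fluorescence intensity, in arbitrary units, on an Axon 4000B scanner.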
OsWRKY34, sequence (Q0JBA9 entry or part of it): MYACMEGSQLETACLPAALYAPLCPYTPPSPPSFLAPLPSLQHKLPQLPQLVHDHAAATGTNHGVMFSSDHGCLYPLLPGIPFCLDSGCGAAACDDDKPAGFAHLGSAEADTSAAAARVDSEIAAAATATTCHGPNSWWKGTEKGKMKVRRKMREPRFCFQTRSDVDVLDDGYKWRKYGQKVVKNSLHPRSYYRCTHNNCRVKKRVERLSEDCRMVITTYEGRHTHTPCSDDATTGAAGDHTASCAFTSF
As to “TCACCACTGCTGCTCTCGCTGCCGTCCTTGTTCTTCGCGCCGGAGTCACCTAGTGCAG”, the binding signal is 8110 fluorescence intensity (a.u.). Then “CGCTCTCTTGTTGACCACCTCGCGTTGCACTGGGCCAGCCCGGAGTCACCTAGTGCAG”, with 9490 fluorescence intensity (a.u.); and “TAAATGTTTAACGTTGTTGACTTTTTTAAACATGTTTGACCGGAGTCACCTAGTGCAG”, with 13500 fluorescence intensity (a.u.). Then “CGGTTTTGACGGACGTGGTGCCCACGTGGCTAGTTTGACTCGGAGTCACCTAGTGCAG”, with 8980 fluorescence intensity (a.u.); and “TTGGTGAGGGTTTGGGTTTGGTGGTGGAGTGGAGTGGAGTCGGAGTCACCTAGTGCAG”, with 10700 fluorescence intensity (a.u.). For the sequence “CGTGGGTAATTTGGTTCCTCTTCTTTTTTTGGCTTCCTTTCGGAGTCACCTAGTGCAG”, the binding signal was 8440 fluorescence intensity (a.u.). Then “TAGCTCGGATTCTGCCCCTAATCCCGCCGTCCGCCTCCGCCGGAGTCACCTAGTGCAG”, with 8490 fluorescence intensity (a.u.); and “GTGCTGTGATTGGCCGCGCGGGATTTCCTGGGCGGGCGGGCGGAGTCACCTAGTGCAG”, with 15500 fluorescence intensity (a.u.). Then “ATTATCCTGATCAAAATTCCCGCAATTCCTTAACACATGTCGGAGTCACCTAGTGCAG”, with 10200 fluorescence intensity (a.u.). The result for “GCTAATAAGTGCTTACATTGTTTTGGATGATCACCAGCAACGGAGTCACCTAGTGCAG” reads 8080 fluorescence intensity (a.u.).

Consider “TTTTGTGTATGTTTCGGTGGGAATTTGAGGGTTGTGTTTTCGGAGTCACCTAGTGCAG”, for which the binding signal was 14200 fluorescence intensity (a.u.). Take “GGGTGGAGGAGGTGGGGAGGCCGGCGAGACTCATGTGCGGCGGAGTCACCTAGTGCAG”: the binding signal is 13100 fluorescence intensity (a.u.). The result for “CTCGATTCTTCTGCAGCTGGGCGGGAGGGGAGGCGTGGCGCGGAGTCACCTAGTGCAG” reads 18300 fluorescence intensity (a.u.). Then “AATGTTTGATACCGTTGACTTTTTAGTACGTGTTTGATCACGGAGTCACCTAGTGCAG”, with 32600 fluorescence intensity (a.u.); and “GATGCGCGCGAACGGAGACGACGGGGTAGGGTGGGGAGGGCGGAGTCACCTAGTGCAG”, with 12300 fluorescence intensity (a.u.).

As for “GCTAGGGTTTTTGGGTTCACTTTGAGGCTGTTTGGTTGGTCGGAGTCACCTAGTGCAG”, the binding signal was 15100 fluorescence intensity (a.u.). The result for “CTTACTACCTCCGTATTTTAGTGTATGATGCCGTTGACTTCGGAGTCACCTAGTGCAG” reads 14500 fluorescence intensity (a.u.). The result for “GCTTGCCAACTTGTCCCAAATTTCCTTCGGCGTTTTTTCACGGAGTCACCTAGTGCAG” reads 10800 fluorescence intensity (a.u.); that for “GCGCTCCCGTCGTTGTCTCCGCTGCTTTGTTTCTCGTCGCCGGAGTCACCTAGTGCAG”, 11600 fluorescence intensity (a.u.).

For the sequence “CTTGCACGCGACGGCCTGGCATTTGTGTACGGCACCGCCCCGGAGTCACCTAGTGCAG”, the binding signal is 8030 fluorescence intensity (a.u.). Then “GTACATACCCGTATTATTTATCTGTCGCTATGTAGGATTTCGGAGTCACCTAGTGCAG”, with 10500 fluorescence intensity (a.u.). Then “TTAAAACTGAAATTATCGTATGTGCCTTGTCGCCGTGATTCGGAGTCACCTAGTGCAG”, with 8090 fluorescence intensity (a.u.); and “GTTTGTCCCTTTTGACATATGAACTCTTCTCCATGATTTCCGGAGTCACCTAGTGCAG”, with 8060 fluorescence intensity (a.u.); and “GAATTGTTGACCACGTGTTTCTGTTTGGACTCCTTTTTTTCGGAGTCACCTAGTGCAG”, with 16400 fluorescence intensity (a.u.).

For “TCCCTAAATATATGACGTTGTTGACTTTTTAAAACATTTTCGGAGTCACCTAGTGCAG”, the binding signal was 11200 fluorescence intensity (a.u.).

Regarding “TCCCCATCTCCGCCGCAGCCCTCGTCGTCGTCCTCGTCCTCGGAGTCACCTAGTGCAG”, the binding signal was 18900 fluorescence intensity (a.u.). As to “AATGTTTGACACCGTTGACTTTTTAGTACGTGTTTGTCCACGGAGTCACCTAGTGCAG”, the binding signal was 30200 fluorescence intensity (a.u.). The result for “AAACATGTTTAAAAAAGTCAACGGCGTCAAACATTTAGGGCGGAGTCACCTAGTGCAG” reads 13800 fluorescence intensity (a.u.); that for “TTTTTTTCTTTCCGTATCTTTTTCTTTTTTTGGTTTTTTACGGAGTCACCTAGTGCAG”, 8410 fluorescence intensity (a.u.). “GTCGCCGCCTCCTCCTCTCCATCTCCGCTGCTATTATTGCCGGAGTCACCTAGTGCAG”: the binding signal was 12900 fluorescence intensity (a.u.). For “GCCCTTCCTCTCCTCACTCACACTGCCCTGTTCATCTCTTCGGAGTCACCTAGTGCAG”, the binding signal is 8540 fluorescence intensity (a.u.). Then “TGCAGTGCGGCGTCACCTATCTCGTGGGCGCTTTCTTAGACGGAGTCACCTAGTGCAG”, with 9080 fluorescence intensity (a.u.); and “GGAGGAGGAGGTGGTGGTGGTGGTGAAGCCGCGGAGGTGCCGGAGTCACCTAGTGCAG”, with 18000 fluorescence intensity (a.u.); and “ACCCGTCTCTGTTCATCTCCACATCTTGTCTTCTCGCTGTCGGAGTCACCTAGTGCAG”, with 18100 fluorescence intensity (a.u.). Turning to “CCACTGACTACTGATGGGTGTGTTGATAGTGTTTTGTCAGCGGAGTCACCTAGTGCAG”, the binding signal was 8870 fluorescence intensity (a.u.). Then “CAAGTCACGTATAAAATATTAATCATGTTTTATCATCTAACGGAGTCACCTAGTGCAG”, with 8050 fluorescence intensity (a.u.).

Take “ATGTTGACTCGTTTGCCTGTGTTCCTCTTGCTGCTATTCACGGAGTCACCTAGTGCAG”: the binding signal was 19200 fluorescence intensity (a.u.). On to “CATCGCCCACGCCAATGTCGTCGCCGACGTCTCGCTGCCGCGGAGTCACCTAGTGCAG”, for which the binding signal is 8820 fluorescence intensity (a.u.). On to “GCTAGCTGGATTGGTGGGTGGGCGCGTCAAGAAGGGGATGCGGAGTCACCTAGTGCAG”, for which the binding signal is 9830 fluorescence intensity (a.u.). For the sequence “AAGACATTGCATCAACCGTCTTGCCAATCTATGTTTTCTACGGAGTCACCTAGTGCAG”, the binding signal was 8280 fluorescence intensity (a.u.).

Regarding “CCGAAGCGTCATCGCCGGTGGCCGTATCTTCTGCGTTGACCGGAGTCACCTAGTGCAG”, the binding signal was 15300 fluorescence intensity (a.u.). Then “TGTAAGCTTATGTGTCATCTTTCTTTGTTTGTGAAGAACCCGGAGTCACCTAGTGCAG”, with 8190 fluorescence intensity (a.u.).
